According to PubChem BioAssay (Tox21):
A number with no mark means an inactive call. The source made the active and inactive calls. Calls follow the shape of the dose curve; as a rule, active = well fitted curve in the direction sought with a large enough effect in the repeat runs; inconclusive = weak or mixed curves; inactive = flat fitted curve, though single readings scatter.
% is scaled to controls: 0 for no effect and ±100 for the full control effect.

Assay: qHTS assay to test for compound auto fluorescence at 590 nm (red) in HepG2 cell free culture (AID 720684)
Settings: cell-free medium autofluorescence, red 540/590 nm; series mostly up to 91.3 µM; fluorescence, % of Rose Bengal: at the top concentration
Description: U.S. Tox21 Program National Center for Advancing Translational Sciences [NCATS] NIH Chemical Genomics Center [NCGC] U.S. Environmental Protection Agency [EPA] National Institutes of Environmental Health Sciences [NIEHS] National Toxicology Program [NTP] U.S. Food and Drug Administration [FDA] Tox21 Assay Overview: Compound auto fluorescence often interferes with screening of the compound library against various biological targets and signaling pathways. Some of these compounds may have fluorophoric properties. Such properties may interfere with the assay outputs resulting in false positives and/or negatives. To decrease such complications and ensure the compound activities are relevant in terms of biological response, the Tox21 10K compound library was screened for auto fluorescence. From the fluorophores used as reporter signals in our screening assays, the auto fluorescence equivalencies of compounds against three fluorophores have been evaluated: Triamterene, Fluorescein and Rose Bengal sodium for blue, green and red fluorescence, respectively. The fluorescence intensities were measured using Excitation/Emission wavelengths at 405/460nm, 485/535nm and 540/590nm for blue, green and red labels, respectively. This assay includes the red fluorescence data.
Tox21 Assay Protocol Summary: 5 uL of culture medium (MEM containing 10% FBS) per well was dispensed into black wall/clear bottom 1536-well plates using a Multidrop Combi Dispenser (ThermoFisher Scientific, Waltham, MA). After 23 nL compound or DMSO vehicle was transferred into assay plate by a pintool work station (Kalypsys, San Diego, CA), fluorescence intensities in the assay plates were measured by an Envision (PerkinElmer, Shelton, CT) plate reader using three labels for measuring blue, green and red fluorescence at […] 460, 535 and 590nm respectively.
For Cc1c[nH]c2ccccc12, the “fluorescence, % of Rose Bengal” value was -0.0278% [at 46 µM]. Molecule CCC(Cl)CC(Cl)C(Cl)C(Cl)C(Cl)C(C)Cl (stereo not given) has a fluorescence, % of Rose Bengal of 0.0345% [at 13.4 µM]. In the case of CC(=O)OCC1=C(C(=O)O)N2C(=O)[C@@H](NC(=O)CSc3ccncc3)[C@H]2SC1, the “fluorescence, % of Rose Bengal” value is reported as -0.298% [at 46 µM]. With O=C(c1ccccc1)c1ccc(O)cc1 the “fluorescence, % of Rose Bengal” value was 0.0729% [at 95.7 µM]. For COc1ccc(C)cc1, the “fluorescence, % of Rose Bengal” value was -0.302%. In the case of CCCCCCC(O)CCCCCCCCCCC(=O)OC (stereo not given), the “fluorescence, % of Rose Bengal” value is reported as -0.0074%. For C1CCCCC1, the “fluorescence, % of Rose Bengal” value was -0.119% [at 95.7 µM]. In the case of CCC1CCC(CCC(=O)O)C1 (stereo not given), the “fluorescence, % of Rose Bengal” value is reported as 0.146% [at 95.7 µM]. In the case of O=C(O)CO, the “fluorescence, % of Rose Bengal” value is reported as -0.296%. In the case of O=C1c2ccccc2C(=O)c2c(O)ccc(O)c21, the “fluorescence, % of Rose Bengal” value is reported as -0.134%. For CC[C@H]1OC(=O)[C@H](C)[C@@H](O[C@H]2C[C@@](C)(OC)[C@@H](O)[C@H](C)O2)[C@H](C)[C@@H](O[C@@H]2O[C@H](C)C[C@H](N(C)C)[C@H]2O)[C@](C)(O)C[C@@H](C)C(=O)[C@H](C)[C@@H](O)[C@]1(C)O, the outcome was “inactive”. For COc1ccc(-c2cc(=S)ss2)cc1, the “fluorescence, % of Rose Bengal” value was -0.0109% [at 46 µM]. With c1ccc(CNc2ncnc3c2ncn3C2CCCCO2)cc1 (stereo not given) the “fluorescence, % of Rose Bengal” value was 0.0704%. For Nc1nc(-c2ccc([N+](=O)[O-])cc2)cs1, the “fluorescence, % of Rose Bengal” value was 0.236%. With CCC(=O)OCc1ccc(OC)cc1 the “fluorescence, % of Rose Bengal” value was -0.087%. COc1cc(NC(C)CCCN)c2ncccc2c1 (stereo not given) showed a fluorescence, % of Rose Bengal of 0.347% [at 18.6 µM]. For Cc1ccc(S(=O)(=O)NC(=O)NC2CCCCC2)cc1, the “fluorescence, % of Rose Bengal” value was 0.0139% [at 46 µM]. In the case of CC1CCc2nccnc21 (stereo not given), the “fluorescence, % of Rose Bengal” value is reported as -0.0186%. In the case of CCCCCCOC(=O)CCCCC, the “fluorescence, % of Rose Bengal” value is reported as -0.0688%. For Oc1ccc2c(c1)Cc1ccccc1-2, the “fluorescence, % of Rose Bengal” value was -0.122%. For COc1cc(NS(=O)(=O)c2ccc(N)cc2)nc(C)n1, the “fluorescence, % of Rose Bengal” value was -0.145% [at 46 µM]. In the case of COc1cc(C(C)=O)ccc1OCCCN1CCC(c2noc3cc(F)ccc23)CC1, the “fluorescence, % of Rose Bengal” value is reported as -0.2% [at 46 µM]. In the case of CCN(Cc1cccc(S(=O)(=O)O)c1)c1ccc(C(=C2C=CC(=[N+](CC)Cc3cccc(S(=O)(=O)O)c3)C=C2)c2ccc(O)cc2S(=O)(=O)[O-])cc1, the “fluorescence, % of Rose Bengal” value is reported as -0.125%. For Cc1cc(CCC(=O)OCCOCCOCCOC(=O)CCc2cc(C)c(O)c(C(C)(C)C)c2)cc(C(C)(C)C)c1O, the “fluorescence, % of Rose Bengal” value was -0.309%. With [Cl][Nd]([Cl])[Cl] the “fluorescence, % of Rose Bengal” value was -0.0443%. With CC[C@H]1OC(=O)[C@H](C)[C@@H](O[C@H]2C[C@@](C)(OC)[C@@H](O)[C@H](C)O2)[C@H](C)[C@@H](O[C@@H]2O[C@H](C)C[C@H](N(C)C)[C@H]2O)[C@](C)(O)C[C@@H](C)CN(C)[C@H](C)[C@@H](O)[C@]1(C)O the outcome was “inactive”. In the case of CCCCCCCCCCCCCOS(=O)(=O)O, the “fluorescence, % of Rose Bengal” value is reported as 0.0088%. CC1=CC[C@@H]2C[C@H]1C2(C)C gave a fluorescence, % of Rose Bengal of 0.0249% [at 18.6 µM]. For CC(=O)c1ccc[nH]1, the “fluorescence, % of Rose Bengal” value was 0.319%. With CCC(C)(C)C(=O)O the “fluorescence, % of Rose Bengal” value was -0.03%. In the case of CC(CCc1ccc(O)cc1)NCCc1ccc(O)c(O)c1 (stereo not given), the “fluorescence, % of Rose Bengal” value is reported as -0.137% [at 46 µM]. For CC(=O)C(=O)CC(C)C, the “fluorescence, % of Rose Bengal” value was -0.0165%. With Cc1ccc(NC(=O)N(C)C)cc1NC(=O)N(C)C the “fluorescence, % of Rose Bengal” value was 0.0902%. In the case of CC[C@@H](CO)NCCN[C@@H](CC)CO, the fluorescence, % of Rose Bengal is reported as 0.0051% [at 18.6 µM]. With CC(=O)C(C)=O the “fluorescence, % of Rose Bengal” value was 0.0704%. In the case of CC(C)(O)CCc1ccccc1, the “fluorescence, % of Rose Bengal” value is reported as 0.0131%. For CO[C@@H]1[C@@H](OC)[C@H](C)[C@@](O)(CC(=O)O)O[C@H]1[C@H](C)[C@H]1O[C@@]2(CC[C@@](C)([C@H]3CC[C@@](C)([C@@H]4O[C@@H]([C@H]5O[C@](C)(O)[C@H](C)C[C@@H]5C)C[C@@H]4OC4C[C@H](OC)[C@@H](OC)[C@H](C)O4)O3)O2)C[C@H](O)[C@H]1C (stereo not given in full), the “fluorescence, % of Rose Bengal” value was -0.0159% [at 46 µM]. In the case of CC(=O)OCC(=O)[C@@]1(OC(C)=O)[C@@H](C)C[C@H]2[C@@H]3C[C@H](F)C4=CC(=O)C=C[C@]4(C)[C@@]3(F)[C@@H](O)C[C@@]21C, the “fluorescence, % of Rose Bengal” value is reported as 0.0056% [at 46 µM]. In the case of CCCCCCCCCCCSCC(=O)O, the “fluorescence, % of Rose Bengal” value is reported as -0.0098%. CC(=O)OC(C)C[N+](C)(C)C (stereo not given) showed a fluorescence, % of Rose Bengal of -0.229% [at 18.6 µM].
